Targets with a hit are over-represented here; the source holds about 7,900 in all. About 0.6% of all pairs of compound and target were hits. A number with no mark means an inactive call.
Assays:
Test in all cases: log2 fold change, soluble protein after heating vs DMSO (PISA); higher = thermal stabilisation; K562 cells, 10 uM, 30 min; active = over 0.2 and 3.5 SD of the protein, either way, in both replicates (recomputed)
[1] = compound: CC1=C(C=C(C=C1)NC(=O)C2=CC(=CC=C2)C(C)(C)C#N)NC3=CC4=C(C=C3)N=CN(C4=O)C
Procedure, shortened: (§1)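 K562 cells at 2×10^6 cells/mL were exposed to 10 μM compound for 30 min, then aliquots were heated for 3 min across 48°C-58°C, pooled, and extracted in PBS containing 0.5% NP-40 at 4°C. The supernatant after 21,000xg for 90 min was taken as soluble protein and measured by TMTpro 16plex LC-MS/MS with channel sums equalised. Thermal stability is reported relative to control samples, with values from duplicates. Fold changes are given on a log2 scale.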

[2] = compound: CC1=C(C=C(C=C1)NC(=O)C2=CC(=CC=C2)N(C)C)NC(=O)C3=CC=C(C=C3)O
Procedure, shortened: as §1

[3] = compound: CC1=CC=C(C=C1)SC2=C3C=C(SC3=CN=C2)C(=O)N
Procedure, shortened: as §1

[4] = compound: CC1=NC(=CC=C1)C2=C(N=C(N2)C(C)(C)C)C3=CC4=NC=CN=C4C=C3
Procedure, shortened: as §1

Nexturastat A = compound: CCCCN(Cc1ccc(C(=O)NO)cc1)C(=O)Nc1ccccc1 [Nexturastat A]
Procedure, shortened: as §1

vemurafenib = compound: CCCS(=O)(=O)Nc1ccc(F)c(C(=O)c2c[nH]c3ncc(-c4ccc(Cl)cc4)cc23)c1F [vemurafenib]
Procedure, shortened: as §1

[5] = compound: CCCS(=O)(=O)Nc1ccc(F)c(C(=O)c2c[nH]c3ncc(Cl)cc23)c1F
Procedure, shortened: as §1

[6] = compound: CCCc1cc(C)[nH]c(=O)c1CNC(=O)c1cc(-c2ccnc(N3CCN(C)CC3)c2)cc2c1cnn2C(C)C
Procedure, shortened: as §1

givinostat = compound: CCN(CC)Cc1ccc2cc(COC(=O)Nc3ccc(C(=O)NO)cc3)ccc2c1 [givinostat]
Procedure, shortened: as §1

barasertib = compound: CCN(CCCOc1ccc2c(Nc3cc(CC(=O)Nc4cccc(F)c4)[nH]n3)ncnc2c1)CCOP(=O)(O)O [barasertib]
Procedure, shortened: as §1

[7] = compound: CC[C@@H]1C(=O)N(C)c2cnc(Nc3ccc(C(=O)NC4CCN(C)CC4)cc3OC)nc2N1C1CCCC1
Procedure, shortened: as §1

volasertib = compound: CC[C@@H]1C(=O)N(C)c2cnc(Nc3ccc(C(=O)N[C@H]4CC[C@H](N5CCN(CC6CC6)CC5)CC4)cc3OC)nc2N1C(C)C [volasertib]
Procedure, shortened: as §1

[8] = compound: CC[C@H](C)N1C=C(C2=C(C=C(C=C21)C3=CN=C(C=C3)N4CCNCC4)C(=O)NCC5=C(C=C(NC5=O)C)C)C
Procedure, shortened: as §1

epoxomicin = compound: CC[C@H](C)[C@@H](C(=O)N[C@@H]([C@@H](C)O)C(=O)N[C@@H](CC(C)C)C(=O)[C@]1(CO1)C)NC(=O)[C@H]([C@@H](C)CC)N(C)C(=O)C [epoxomicin]
Procedure, shortened: as §1

[9] = compound: CCn1c(C(=O)N(C2CC2)C2CC2)cc2c3c(ncn3C)c(Nc3cc(C)n(C)n3)nc21
Procedure, shortened: as §1

[10] = compound: CCn1cc(-c2ccnc3[nH]c(-c4cccc(CN(C)C)c4)cc23)c(-c2ccc(NC(=O)N(C)C)cc2)n1
Procedure, shortened: as §1

[11] = compound: CN(C)CC(=O)Nc1ccc2[nH]c(=O)c3ccccc3c2c1
Procedure, shortened: as §1

rosiglitazone = compound: CN(CCOC1=CC=C(C=C1)C[C@H]2C(=O)NC(=O)S2)C3=CC=CC=N3 (racemic) [rosiglitazone]
Procedure, shortened: as §1

[12] = compound: CN1C2=C(C3=C1C(=O)N(N=C3)CC4=CC(=CC=C4)N)SC(=C2)S(=O)C
Procedure, shortened: as §1

[13] = compound: CN1CCC(CNc2ccc3ncc(-c4cccc(OC(F)(F)F)c4)n3n2)CC1
Procedure, shortened: as §1

Chain of UniProt Q9BUK6 (Q9BUK6 whole entry, looked up): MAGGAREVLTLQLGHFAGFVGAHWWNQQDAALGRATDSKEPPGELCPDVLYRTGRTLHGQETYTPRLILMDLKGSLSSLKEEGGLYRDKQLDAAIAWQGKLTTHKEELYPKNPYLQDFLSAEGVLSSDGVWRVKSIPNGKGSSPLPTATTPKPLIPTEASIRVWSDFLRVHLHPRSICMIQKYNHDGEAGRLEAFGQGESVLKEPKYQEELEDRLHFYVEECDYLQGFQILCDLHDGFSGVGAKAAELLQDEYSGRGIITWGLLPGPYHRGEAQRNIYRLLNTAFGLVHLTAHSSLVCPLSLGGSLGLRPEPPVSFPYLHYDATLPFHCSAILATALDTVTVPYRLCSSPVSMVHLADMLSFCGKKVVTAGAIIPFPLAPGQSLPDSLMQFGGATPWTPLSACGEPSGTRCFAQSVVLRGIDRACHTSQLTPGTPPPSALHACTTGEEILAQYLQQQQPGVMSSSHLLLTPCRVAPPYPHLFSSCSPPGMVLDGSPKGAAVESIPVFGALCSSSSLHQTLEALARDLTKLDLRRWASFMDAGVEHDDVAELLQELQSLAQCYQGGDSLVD
Chain of UniProt P56556 (P56556 whole entry, looked up): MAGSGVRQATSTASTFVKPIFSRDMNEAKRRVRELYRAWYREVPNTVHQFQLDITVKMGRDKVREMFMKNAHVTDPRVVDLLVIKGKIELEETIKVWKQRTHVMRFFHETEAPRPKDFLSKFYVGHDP
Chain of UniProt P49757 (P49757 whole entry, looked up): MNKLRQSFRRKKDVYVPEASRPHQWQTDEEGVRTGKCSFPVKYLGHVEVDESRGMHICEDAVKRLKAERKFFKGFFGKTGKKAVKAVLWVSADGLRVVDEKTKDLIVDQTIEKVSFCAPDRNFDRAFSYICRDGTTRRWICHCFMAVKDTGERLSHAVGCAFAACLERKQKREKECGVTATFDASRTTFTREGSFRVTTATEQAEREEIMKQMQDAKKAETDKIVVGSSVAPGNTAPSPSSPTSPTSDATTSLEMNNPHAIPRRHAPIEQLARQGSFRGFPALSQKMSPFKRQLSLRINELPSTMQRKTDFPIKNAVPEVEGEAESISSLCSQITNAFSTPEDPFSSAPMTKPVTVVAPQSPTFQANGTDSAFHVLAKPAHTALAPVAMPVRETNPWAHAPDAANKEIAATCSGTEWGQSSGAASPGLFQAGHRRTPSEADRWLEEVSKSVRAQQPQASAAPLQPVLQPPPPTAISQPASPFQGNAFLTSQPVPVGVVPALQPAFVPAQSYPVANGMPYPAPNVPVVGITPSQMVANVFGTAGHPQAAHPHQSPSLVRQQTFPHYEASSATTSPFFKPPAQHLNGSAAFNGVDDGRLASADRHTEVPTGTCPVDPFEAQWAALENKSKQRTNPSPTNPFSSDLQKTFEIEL
Chain of UniProt Q96BN8 (Q96BN8 whole entry, looked up): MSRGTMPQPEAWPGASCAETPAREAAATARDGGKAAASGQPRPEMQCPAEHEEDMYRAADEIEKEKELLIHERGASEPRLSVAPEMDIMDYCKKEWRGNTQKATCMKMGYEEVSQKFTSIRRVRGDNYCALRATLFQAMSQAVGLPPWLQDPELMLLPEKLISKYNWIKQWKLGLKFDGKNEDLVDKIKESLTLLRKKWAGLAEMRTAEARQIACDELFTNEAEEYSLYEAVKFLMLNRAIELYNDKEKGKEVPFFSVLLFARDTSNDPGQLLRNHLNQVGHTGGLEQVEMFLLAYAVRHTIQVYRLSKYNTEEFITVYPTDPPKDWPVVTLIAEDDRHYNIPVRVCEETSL
Chain of UniProt Q12986 (Q12986 whole entry, looked up): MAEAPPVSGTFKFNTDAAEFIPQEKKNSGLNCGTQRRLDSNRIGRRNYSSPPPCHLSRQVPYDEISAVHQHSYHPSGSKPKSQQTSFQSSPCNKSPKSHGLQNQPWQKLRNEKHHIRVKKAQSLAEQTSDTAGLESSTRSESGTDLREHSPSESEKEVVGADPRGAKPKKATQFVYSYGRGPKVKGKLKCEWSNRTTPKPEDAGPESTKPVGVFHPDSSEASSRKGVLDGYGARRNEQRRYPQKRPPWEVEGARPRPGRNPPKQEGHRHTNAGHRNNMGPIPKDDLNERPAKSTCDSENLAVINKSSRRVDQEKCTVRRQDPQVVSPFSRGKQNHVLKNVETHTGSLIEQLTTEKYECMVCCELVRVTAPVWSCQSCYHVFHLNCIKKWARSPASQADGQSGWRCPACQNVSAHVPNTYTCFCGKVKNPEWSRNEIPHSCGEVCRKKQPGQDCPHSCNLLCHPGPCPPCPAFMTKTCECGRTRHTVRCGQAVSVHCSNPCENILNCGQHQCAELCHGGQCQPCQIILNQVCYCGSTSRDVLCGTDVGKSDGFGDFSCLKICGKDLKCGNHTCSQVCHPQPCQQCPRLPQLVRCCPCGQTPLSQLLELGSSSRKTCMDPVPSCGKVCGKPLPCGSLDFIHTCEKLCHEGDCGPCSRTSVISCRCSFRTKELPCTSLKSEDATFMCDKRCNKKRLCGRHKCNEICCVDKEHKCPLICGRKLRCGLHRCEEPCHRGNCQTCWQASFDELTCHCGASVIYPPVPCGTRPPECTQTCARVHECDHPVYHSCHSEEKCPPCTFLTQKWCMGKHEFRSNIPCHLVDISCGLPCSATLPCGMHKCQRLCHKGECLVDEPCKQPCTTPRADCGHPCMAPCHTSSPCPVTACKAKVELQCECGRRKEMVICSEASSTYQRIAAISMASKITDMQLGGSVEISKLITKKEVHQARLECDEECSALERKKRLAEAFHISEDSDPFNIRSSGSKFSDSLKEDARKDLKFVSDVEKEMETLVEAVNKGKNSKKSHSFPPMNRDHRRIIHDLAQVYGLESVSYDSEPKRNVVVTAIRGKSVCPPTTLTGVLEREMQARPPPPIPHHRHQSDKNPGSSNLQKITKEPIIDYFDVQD
Chain of UniProt P19338 (P19338 whole entry, looked up): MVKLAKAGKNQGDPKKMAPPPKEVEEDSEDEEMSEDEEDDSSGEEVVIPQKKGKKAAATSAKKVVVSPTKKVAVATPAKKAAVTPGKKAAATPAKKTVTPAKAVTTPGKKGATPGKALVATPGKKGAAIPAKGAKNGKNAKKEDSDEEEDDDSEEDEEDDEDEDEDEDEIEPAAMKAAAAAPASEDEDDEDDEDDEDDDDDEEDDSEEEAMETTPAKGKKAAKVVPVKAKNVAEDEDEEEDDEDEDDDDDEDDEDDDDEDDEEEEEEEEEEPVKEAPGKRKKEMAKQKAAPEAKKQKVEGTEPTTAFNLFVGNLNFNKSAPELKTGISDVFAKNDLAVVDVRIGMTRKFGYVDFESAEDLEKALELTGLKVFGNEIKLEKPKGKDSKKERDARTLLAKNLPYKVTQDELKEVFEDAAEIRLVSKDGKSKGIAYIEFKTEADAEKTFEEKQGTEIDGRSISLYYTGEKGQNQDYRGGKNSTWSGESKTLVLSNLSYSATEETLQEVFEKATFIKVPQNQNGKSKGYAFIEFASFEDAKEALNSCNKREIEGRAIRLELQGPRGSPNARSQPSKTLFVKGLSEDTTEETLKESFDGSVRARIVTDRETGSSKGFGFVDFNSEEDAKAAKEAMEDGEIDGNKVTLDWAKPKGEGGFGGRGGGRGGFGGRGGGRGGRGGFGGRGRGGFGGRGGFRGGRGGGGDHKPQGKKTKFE
Chain of UniProt Q9UI09 (Q9UI09 whole entry, looked up): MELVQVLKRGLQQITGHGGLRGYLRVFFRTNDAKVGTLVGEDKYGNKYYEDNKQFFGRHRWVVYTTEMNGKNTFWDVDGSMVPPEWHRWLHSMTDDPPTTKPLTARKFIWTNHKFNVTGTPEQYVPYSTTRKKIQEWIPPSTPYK
Chain of UniProt P04181 (P04181 whole entry, looked up): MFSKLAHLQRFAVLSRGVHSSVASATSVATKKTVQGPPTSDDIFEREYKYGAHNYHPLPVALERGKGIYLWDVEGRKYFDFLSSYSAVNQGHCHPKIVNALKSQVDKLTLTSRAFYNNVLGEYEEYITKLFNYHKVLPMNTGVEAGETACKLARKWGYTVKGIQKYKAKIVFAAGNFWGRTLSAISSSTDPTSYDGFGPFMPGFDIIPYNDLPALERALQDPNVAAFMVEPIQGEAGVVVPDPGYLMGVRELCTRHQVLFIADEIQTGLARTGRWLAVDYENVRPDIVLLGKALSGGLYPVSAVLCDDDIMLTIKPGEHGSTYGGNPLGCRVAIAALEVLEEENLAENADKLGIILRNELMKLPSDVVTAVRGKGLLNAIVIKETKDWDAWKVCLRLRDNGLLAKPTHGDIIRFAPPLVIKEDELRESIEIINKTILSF
Chain of UniProt Q8N573 (Q8N573 whole entry, looked up): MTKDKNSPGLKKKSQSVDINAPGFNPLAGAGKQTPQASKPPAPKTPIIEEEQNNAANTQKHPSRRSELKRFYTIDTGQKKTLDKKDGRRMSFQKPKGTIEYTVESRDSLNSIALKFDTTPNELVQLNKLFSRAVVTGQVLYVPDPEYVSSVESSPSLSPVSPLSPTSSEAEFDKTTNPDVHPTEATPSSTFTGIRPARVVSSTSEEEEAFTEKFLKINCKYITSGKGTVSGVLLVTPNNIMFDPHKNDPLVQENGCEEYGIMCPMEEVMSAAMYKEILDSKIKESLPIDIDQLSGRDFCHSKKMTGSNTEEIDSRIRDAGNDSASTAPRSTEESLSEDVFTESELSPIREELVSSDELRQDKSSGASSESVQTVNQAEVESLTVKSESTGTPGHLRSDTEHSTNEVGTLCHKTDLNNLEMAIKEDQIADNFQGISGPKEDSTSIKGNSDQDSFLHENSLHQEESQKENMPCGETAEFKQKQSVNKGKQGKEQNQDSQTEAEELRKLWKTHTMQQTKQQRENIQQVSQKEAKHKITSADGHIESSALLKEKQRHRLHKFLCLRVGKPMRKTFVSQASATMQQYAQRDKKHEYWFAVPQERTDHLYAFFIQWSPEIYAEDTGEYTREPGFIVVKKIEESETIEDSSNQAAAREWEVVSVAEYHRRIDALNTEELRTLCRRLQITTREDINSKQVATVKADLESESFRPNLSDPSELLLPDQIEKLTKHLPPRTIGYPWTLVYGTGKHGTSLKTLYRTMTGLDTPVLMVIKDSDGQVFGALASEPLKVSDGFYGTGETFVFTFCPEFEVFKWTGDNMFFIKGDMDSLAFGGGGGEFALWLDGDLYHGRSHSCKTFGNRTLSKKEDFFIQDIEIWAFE

Row | Target | log2 fold change [1] | log2 fold change [2] | log2 fold change [3] | log2 fold change [4] | log2 fold change (Nexturastat A) | log2 fold change (vemurafenib) | log2 fold change [5] | log2 fold change [6] | log2 fold change (givinostat) | log2 fold change (barasertib) | log2 fold change [7] | log2 fold change (volasertib) | log2 fold change [8] | log2 fold change (epoxomicin) | log2 fold change [9] | log2 fold change [10] | log2 fold change [11] | log2 fold change (rosiglitazone) | log2 fold change [12] | log2 fold change [13]
1 | NOP2 isoform 4 (UniProt P46087) | -0.031 | -0.062 | -0.105 | -0.264 | 0.2 | -0.433 | -0.051 | 0.172 | 0.178 | -0.223 | 0.196 | 0.348 | -0.03 | -0.328 | -0.098 | 0.364 | -0.346 | -0.056 | 0.546 | 0.494
2 | NOB1 (UniProt Q9ULX3) | 0.039 | 0.047 | 0.012 | 0.027 | 0.034 | 0.055 | 0.031 | 0.182 | 0.055 | 0.041 | -0.053 | -0.026 | 0.093 | -0.02 | -0.033 | 0.026 | -0.011 | 0.026 | 0.04 | -0.049
3 | OTULIN (UniProt Q96BN8) | 0.03 | 0.002 | 0.035 | 0.015 | -0.17 | -0.023 | 0.171 | -0.018 | 0.039 | 0.105 | 0.045 | -0.331 | 0.074 | 0.037 | -0.093 | -0.084 | 0.054 | 0.051 | 0.015 | -0.226
4 | NDUFA12 (UniProt Q9UI09) | 0.022 | -0.1 | 0.014 | -0.028 | -0.027 | 0.039 | 0.03 | -0.044 | 0.114 | 0.056 | -0.135 | -0.244 | 0.081 | 0.046 | -0.063 | -0.173 | 0.119 | 0.082 | -0.054 | -0.632 (active)
5 | MPHOSPH10 (UniProt O00566) | 0.052 | -0.01 | -0.031 | -0.079 | 0.098 | -0.041 | 0.009 | 0.047 | 0.087 | -0.107 | 0.099 | -0.155 | 0.084 | -0.26 | -0.028 | 0.182 | -0.012 | 0.089 | 0.314 | 0.133
6 | NUP160 (UniProt Q12769) | 0.006 | 0.037 | 0.023 | 0.017 | -0.037 | -0.01 | 0.083 | 0.002 | 0.018 | 0.062 | -0.109 | -0.62 (active) | 0.005 | -0.049 | -0.01 | 0.04 | 0.007 | 0.03 | -0.033 | 0.014
7 | OAT (UniProt P04181) | 0.087 | 0.014 | 0.02 | 0.042 | -0.01 | 0.011 | -0.023 | -0.011 | 0.045 | 0.061 | 0.049 | 0.1 | 0.021 | 0.043 | -0.041 | -0.1 | 0.004 | -0.006 | -0.102 | -0.164
8 | PAFAH1B2 (UniProt P68402) | 0.064 | 0.005 | -0.106 | -0.046 | -0.157 | 0.083 | -0.135 | -0.355 | 0.042 | 0.046 | 0.002 | 0.064 | 0.036 | 0.102 | 0.018 | -0.087 | -0.009 | 0 | -0.037 | -0.016
9 | OXR1 (UniProt Q8N573) | 0.005 | -0.003 | 0.005 | 0.052 | -0.025 | 0.023 | -0.013 | -0.062 | 0.012 | 0.027 | -0.052 | -0.071 | 0.035 | -0.013 | 0.006 | 0.026 | 0.062 | 0.005 | -0.033 | -0.257 (active)
10 | MYL12B (UniProt O14950) | 0.005 | -0.015 | 0.014 | 0.007 | -0.005 | 0.039 | 0.054 | 0.136 | -0.023 | 0.014 | -0.053 | -0.085 | 0.06 | 0.052 | -0.06 | -0.064 | 0.031 | -0.025 | -0.078 | 0.01
11 | NUMB (UniProt P49757) | -0.006 | 0.018 | -0.067 | -0.046 | 0.09 | 0.026 | -0.002 | 0.004 | 0.02 | -0.01 | -0.017 | 0.057 | 0.02 | -0.013 | 0.009 | -0.045 | -0.024 | 0.053 | -0.007 | -0.202
12 | NFX1 (UniProt Q12986) | -0.113 | 0.051 | -0.082 | 0.004 | 0.287 | 0.148 | -0.032 | 0.17 | 0 | -0.125 | 0.029 | 0.15 | -0.001 | -0.144 | 0.029 | 0.232 | -0.216 | 0.138 | 0.128 | 0.197
13 | MSTO1 (UniProt Q9BUK6) | -0.032 | -0.052 | -0.02 | 0.024 | -0.118 | 0.052 | 0.018 | -0.012 | 0.011 | 0.037 | 0.014 | -0.012 | 0.046 | 0.044 | 0.038 | -0.119 | 0.071 | 0.119 | -0.057 | -0.185
14 | NDUFA6 (UniProt P56556) | 0.029 | -0.082 | 0.1 | 0.125 | -0.067 | 0.04 | 0.198 | -0.064 | 0.047 | 0.035 | -0.069 | -0.252 | 0.098 | 0.115 | -0.086 | -0.089 | 0.081 | 0.116 | -0.022 | -0.072
15 | NCL (UniProt P19338) | -0.017 | -0.056 | -0.077 | -0.126 | 0.275 | -0.139 | -0.036 | 0.145 | 0.085 | -0.101 | 0.167 | 0.173 | -0.011 | -0.427 | 0.022 | 0.336 | -0.06 | -0.194 | 0.393 | 0.293

— the supplement of paper PMC10849652
